# According to the supplement of paper PMC10849652:
# Targets with a hit are over-represented here; the source holds about 7,900 in all. About 0.6% of all pairs of compound and target were hits. Unmarked numbers belong to inactive results.
# Legend:
# Experiment in all cases: log2 fold change, soluble protein after heating vs DMSO (PISA); higher = thermal stabilisation; K562 cells, 10 uM, 30 min; active = over 0.2 and 3.5 SD of the protein, either way, in both replicates (recomputed)
# YAE1 = YAE1 (UniProt Q9NRH1)
# Outline: (§1)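 Soluble protein was quantified by TMTpro 16plex LC-MS/MS after channel sums were equalised. It was obtained as the supernatant after 21,000xg for 90 min from pooled aliquots of K562 cells (2×10^6 cells/mL, 10 μM compound, 30 min) heated for 3 min across 48°C-58°C and extracted in PBS with 0.5% NP-40 at 4°C. Thermal stability values are relative to control samples and come from duplicates. They are given as log2 fold changes.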
# YBX1 = YBX1 (UniProt P67809)
# Outline: as §1
# YES1 = YES1 (UniProt P07947)
# Outline: as §1
# YIPF4 = YIPF4 (UniProt Q9BSR8)
# Outline: as §1
# YIPF5 isoform 3 = YIPF5 isoform 3 (UniProt Q969M3)
# Outline: as §1
# YIPF6 = YIPF6 (UniProt Q96EC8)
# Outline: as §1
# YLPM1 = YLPM1 (UniProt P49750)
# Chain of YLPM1 (P49750 whole entry, looked up): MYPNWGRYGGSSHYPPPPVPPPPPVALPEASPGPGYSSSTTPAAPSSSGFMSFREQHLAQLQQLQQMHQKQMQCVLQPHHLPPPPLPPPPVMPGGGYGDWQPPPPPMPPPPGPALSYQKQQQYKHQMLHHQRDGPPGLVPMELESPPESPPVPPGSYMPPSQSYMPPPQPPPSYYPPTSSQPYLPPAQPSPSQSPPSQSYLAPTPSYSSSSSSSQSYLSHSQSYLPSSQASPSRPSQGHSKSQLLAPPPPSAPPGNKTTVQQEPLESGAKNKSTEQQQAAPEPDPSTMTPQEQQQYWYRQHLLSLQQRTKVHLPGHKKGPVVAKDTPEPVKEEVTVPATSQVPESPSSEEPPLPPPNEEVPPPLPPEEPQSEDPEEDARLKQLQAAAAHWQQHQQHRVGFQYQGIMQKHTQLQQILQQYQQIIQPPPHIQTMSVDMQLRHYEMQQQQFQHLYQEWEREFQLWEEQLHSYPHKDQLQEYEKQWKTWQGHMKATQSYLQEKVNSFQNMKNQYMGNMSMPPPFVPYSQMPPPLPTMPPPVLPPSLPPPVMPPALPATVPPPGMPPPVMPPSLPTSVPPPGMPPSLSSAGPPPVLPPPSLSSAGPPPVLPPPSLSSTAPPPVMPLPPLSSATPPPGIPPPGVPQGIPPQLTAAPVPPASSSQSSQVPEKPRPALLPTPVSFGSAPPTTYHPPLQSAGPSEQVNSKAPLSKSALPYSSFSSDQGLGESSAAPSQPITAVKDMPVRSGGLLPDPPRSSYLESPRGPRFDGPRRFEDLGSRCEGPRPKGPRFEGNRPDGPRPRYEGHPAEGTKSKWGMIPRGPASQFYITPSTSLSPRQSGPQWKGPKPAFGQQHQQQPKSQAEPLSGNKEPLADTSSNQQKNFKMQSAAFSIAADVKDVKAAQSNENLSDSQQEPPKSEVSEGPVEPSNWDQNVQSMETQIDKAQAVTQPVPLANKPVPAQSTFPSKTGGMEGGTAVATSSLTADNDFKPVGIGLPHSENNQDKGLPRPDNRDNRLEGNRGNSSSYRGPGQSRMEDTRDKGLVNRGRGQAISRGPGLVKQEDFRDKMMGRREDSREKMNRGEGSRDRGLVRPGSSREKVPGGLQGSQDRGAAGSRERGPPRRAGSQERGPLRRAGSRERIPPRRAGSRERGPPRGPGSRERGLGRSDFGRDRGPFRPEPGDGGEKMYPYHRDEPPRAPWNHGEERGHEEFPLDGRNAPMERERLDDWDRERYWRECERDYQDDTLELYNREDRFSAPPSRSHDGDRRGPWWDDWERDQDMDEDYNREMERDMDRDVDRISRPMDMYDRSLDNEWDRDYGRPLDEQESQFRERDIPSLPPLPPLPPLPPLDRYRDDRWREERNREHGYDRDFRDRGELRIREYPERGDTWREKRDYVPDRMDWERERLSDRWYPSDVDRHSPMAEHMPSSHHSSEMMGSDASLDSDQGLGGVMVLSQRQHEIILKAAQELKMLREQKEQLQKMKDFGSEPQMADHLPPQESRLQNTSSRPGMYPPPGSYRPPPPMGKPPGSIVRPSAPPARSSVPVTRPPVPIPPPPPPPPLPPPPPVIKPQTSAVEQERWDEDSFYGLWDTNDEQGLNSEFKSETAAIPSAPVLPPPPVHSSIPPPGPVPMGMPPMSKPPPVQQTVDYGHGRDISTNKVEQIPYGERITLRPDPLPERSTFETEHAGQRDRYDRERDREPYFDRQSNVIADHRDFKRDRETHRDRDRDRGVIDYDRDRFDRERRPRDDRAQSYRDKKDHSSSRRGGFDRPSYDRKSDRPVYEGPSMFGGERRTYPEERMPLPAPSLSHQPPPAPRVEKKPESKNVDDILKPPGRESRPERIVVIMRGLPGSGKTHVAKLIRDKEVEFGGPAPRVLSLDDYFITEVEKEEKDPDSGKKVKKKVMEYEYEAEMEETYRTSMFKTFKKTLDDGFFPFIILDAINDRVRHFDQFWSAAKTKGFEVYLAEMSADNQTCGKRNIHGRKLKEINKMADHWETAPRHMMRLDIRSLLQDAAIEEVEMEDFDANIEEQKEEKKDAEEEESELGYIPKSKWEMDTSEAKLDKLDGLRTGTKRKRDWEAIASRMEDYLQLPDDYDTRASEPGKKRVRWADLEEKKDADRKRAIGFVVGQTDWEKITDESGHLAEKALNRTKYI
# Outline: as §1
# YOD1 = YOD1 (UniProt Q5VVQ6)
# Chain of YOD1 (Q5VVQ6 whole entry, looked up): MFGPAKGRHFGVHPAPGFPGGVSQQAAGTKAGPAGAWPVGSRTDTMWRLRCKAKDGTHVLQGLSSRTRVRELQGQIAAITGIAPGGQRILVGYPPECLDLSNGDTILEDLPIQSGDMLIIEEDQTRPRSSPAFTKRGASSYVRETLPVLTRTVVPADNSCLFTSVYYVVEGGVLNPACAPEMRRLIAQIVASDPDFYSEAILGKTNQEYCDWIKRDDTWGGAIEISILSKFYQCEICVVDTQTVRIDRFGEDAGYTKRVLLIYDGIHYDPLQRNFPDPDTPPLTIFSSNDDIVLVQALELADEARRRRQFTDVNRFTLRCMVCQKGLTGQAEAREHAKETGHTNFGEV
# Outline: as §1
# YPEL5 = YPEL5 (UniProt P62699)
# Outline: as §1
# YWHAB = YWHAB (UniProt P31946)
# Outline: as §1
# YWHAQ = YWHAQ (UniProt P27348)
# Chain of YWHAQ (P27348 whole entry, looked up): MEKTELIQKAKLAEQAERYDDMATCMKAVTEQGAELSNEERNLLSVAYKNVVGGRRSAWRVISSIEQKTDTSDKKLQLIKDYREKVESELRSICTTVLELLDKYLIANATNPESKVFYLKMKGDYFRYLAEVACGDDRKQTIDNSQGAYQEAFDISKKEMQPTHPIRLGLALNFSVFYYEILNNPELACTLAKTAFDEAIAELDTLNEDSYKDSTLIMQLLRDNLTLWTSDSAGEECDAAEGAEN
# Outline: as §1
# YWHAZ [1] = target: YWHAZ (UniProt P63104)
# Outline: as §1
# YY1 = YY1 (UniProt P25490)
# Chain of YY1 (P25490 whole entry, looked up): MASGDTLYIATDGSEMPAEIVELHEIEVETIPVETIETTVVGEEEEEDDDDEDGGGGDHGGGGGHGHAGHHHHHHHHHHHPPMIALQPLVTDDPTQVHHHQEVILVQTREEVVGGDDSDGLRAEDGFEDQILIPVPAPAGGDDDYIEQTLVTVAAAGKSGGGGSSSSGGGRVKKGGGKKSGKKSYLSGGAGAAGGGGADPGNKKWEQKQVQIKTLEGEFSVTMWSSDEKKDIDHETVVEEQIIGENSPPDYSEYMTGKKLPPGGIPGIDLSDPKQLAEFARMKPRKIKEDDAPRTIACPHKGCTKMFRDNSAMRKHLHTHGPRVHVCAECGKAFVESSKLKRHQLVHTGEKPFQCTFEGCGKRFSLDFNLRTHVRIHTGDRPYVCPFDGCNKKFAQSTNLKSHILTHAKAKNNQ
# Outline: as §1
# ZADH2 = ZADH2 (UniProt Q8N4Q0)
# Chain of ZADH2 (Q8N4Q0 whole entry, looked up): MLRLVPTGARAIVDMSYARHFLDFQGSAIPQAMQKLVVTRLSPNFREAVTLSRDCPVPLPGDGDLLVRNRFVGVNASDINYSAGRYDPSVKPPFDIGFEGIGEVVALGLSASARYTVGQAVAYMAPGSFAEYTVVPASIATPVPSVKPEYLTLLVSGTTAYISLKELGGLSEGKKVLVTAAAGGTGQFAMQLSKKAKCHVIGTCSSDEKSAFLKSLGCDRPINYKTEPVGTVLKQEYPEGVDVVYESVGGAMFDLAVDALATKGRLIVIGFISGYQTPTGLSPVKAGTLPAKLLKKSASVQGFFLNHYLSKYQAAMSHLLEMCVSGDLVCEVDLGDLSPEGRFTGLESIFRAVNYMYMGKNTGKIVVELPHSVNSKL
# Outline: as §1
# ZBTB17 isoform 2 = ZBTB17 isoform 2 (UniProt Q13105)
# Outline: as §1
# ZBTB21 = ZBTB21 (UniProt Q9ULJ3)
# Chain of ZBTB21 (Q9ULJ3 whole entry, looked up): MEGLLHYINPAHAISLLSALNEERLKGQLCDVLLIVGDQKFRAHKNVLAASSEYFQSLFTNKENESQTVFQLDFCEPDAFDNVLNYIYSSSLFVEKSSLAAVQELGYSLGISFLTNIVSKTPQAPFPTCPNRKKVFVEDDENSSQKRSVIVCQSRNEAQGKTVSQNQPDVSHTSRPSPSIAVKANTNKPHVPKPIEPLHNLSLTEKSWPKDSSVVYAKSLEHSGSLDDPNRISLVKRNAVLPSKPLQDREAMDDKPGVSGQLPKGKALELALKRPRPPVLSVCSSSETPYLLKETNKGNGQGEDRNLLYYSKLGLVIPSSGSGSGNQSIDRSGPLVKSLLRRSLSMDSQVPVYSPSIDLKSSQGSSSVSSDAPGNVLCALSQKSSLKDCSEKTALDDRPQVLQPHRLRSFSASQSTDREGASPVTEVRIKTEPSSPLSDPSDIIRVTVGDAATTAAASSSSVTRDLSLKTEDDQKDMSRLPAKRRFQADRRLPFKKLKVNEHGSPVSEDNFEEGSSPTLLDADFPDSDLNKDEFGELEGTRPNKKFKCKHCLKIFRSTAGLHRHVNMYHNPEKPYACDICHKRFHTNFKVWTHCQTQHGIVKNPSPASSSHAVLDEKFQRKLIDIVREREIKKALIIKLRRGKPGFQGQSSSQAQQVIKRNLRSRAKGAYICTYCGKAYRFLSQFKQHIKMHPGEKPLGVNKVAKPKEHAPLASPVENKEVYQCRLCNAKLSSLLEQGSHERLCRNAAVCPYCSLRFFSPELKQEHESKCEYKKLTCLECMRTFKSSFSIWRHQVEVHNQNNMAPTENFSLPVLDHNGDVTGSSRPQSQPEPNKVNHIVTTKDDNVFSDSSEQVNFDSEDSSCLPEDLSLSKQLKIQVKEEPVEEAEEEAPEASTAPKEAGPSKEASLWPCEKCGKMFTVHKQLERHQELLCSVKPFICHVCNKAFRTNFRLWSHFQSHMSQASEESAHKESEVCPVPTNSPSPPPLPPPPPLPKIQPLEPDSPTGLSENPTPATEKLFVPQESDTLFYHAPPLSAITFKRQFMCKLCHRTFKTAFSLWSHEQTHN
# Outline: as §1
# ZBTB43 = ZBTB43 (UniProt O43298)
# Chain of ZBTB43 (O43298 whole entry, looked up): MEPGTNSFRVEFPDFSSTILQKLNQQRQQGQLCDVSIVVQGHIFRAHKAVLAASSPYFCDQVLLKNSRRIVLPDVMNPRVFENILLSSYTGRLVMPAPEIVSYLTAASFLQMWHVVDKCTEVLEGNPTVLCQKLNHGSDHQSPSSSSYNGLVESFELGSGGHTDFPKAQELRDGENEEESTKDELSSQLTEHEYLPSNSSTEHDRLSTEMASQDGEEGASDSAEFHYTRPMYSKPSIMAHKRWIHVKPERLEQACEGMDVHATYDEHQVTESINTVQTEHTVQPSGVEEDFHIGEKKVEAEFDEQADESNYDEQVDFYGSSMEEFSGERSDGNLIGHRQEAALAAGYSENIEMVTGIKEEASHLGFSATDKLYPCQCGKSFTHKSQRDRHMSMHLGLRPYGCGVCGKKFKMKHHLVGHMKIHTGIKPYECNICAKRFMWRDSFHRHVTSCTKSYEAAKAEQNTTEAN
# Outline: as §1
# ZC3H18 = ZC3H18 (UniProt Q86VM9)
# Outline: as §1
# YWHAZ [2] = target: YWHAZ (UniProt E7ESK7)
# Outline: as §1
SMILES,log2 fold change (YAE1),log2 fold change (YBX1),log2 fold change (YES1),log2 fold change (YIPF4),log2 fold change (YIPF5 isoform 3),log2 fold change (YIPF6),log2 fold change (YLPM1),log2 fold change (YOD1),log2 fold change (YPEL5),log2 fold change (YWHAB),log2 fold change (YWHAQ),log2 fold change (YWHAZ [1]),log2 fold change (YY1),log2 fold change (ZADH2),log2 fold change (ZBTB17 isoform 2),log2 fold change (ZBTB21),log2 fold change (ZBTB43),log2 fold change (ZC3H18),log2 fold change (YWHAZ [2])
NC(=O)c1ccc2nc(-c3ccc(Oc4ccc(Cl)cc4)cc3)[nH]c2c1,0,-0.033,0.049,-0.039,0.012,0.005,0.033,0.019,-0.021,-0.012,-0.021,0.011,0.03,0.052,0.03,0.053,0.037,0.045,
Nc1ccccc1NC(=O)c1ccc(CNC(=O)OCc2cccnc2)cc1 [entinostat],0.011,-0.073,,-0.04,-0.05,0.228,-0.064,-0.143,-0.187,-0.042,0.116,0.032,0.053,-0.04,-0.14,-0.074,-0.091,0.021,
O=C(Nc1cccc(Nc2ncc(Br)c(NCCc3cnc[nH]3)n2)c1)N1CCCC1,-0.084,0.103,-0.139,-0.033,0.033,-0.013,-0.083,-0.012,,0.006,-0.089,0.011,-0.065,0.001,-0.014,0.107,-0.052,-0.126,-0.031
CON(C)C(=O)N1N=C(c2cc(F)ccc2F)S[C@@]1(CCCN)c1ccccc1 [filanesib],0.133,0.202,,0.077,0.017,-0.08,0.083,-0.067,0.413,-0.044,-0.086,-0.027,-0.006,0.065,-0.026,0.075,-0.024,0.217,
COC(=O)[C@H](CCSC)NC(=O)c1ccc(NC[C@@H](N)CS)cc1-c1ccccc1,0.059,0.113,-0.006,0.088,0.046,0.041,-0.014,-0.016,-0.23,0.016,0.019,-0.002,0.014,0.052,,-0.022,0.018,0.045,
NCC(=O)Nc1ccc(-n2nc(C(F)(F)F)cc2-c2ccc3c(ccc4ccccc43)c2)cc1,-0.011,0.055,0.001,-0.004,0.021,0.071,-0.069,-0.015,0.129,-0.007,0.457,0.084,-0.009,0.017,,-0.042,0,-0.012,
CN1CCN(c2nc(C3=C(c4c[nH]c5ccccc45)C(=O)NC3=O)c3ccccc3n2)CC1 [sotrastaurin],0.074,0.016,,0.113,0.034,-0.648 (active),0.021,0.034,-0.102,0.031,-0.043,-0.01,-0.092,-0.015,0.03,0.022,0.027,-0.11,
CCn1c(C(=O)N(C2CC2)C2CC2)cc2c3c(ncn3C)c(Nc3cc(C)n(C)n3)nc21,-0.018,-0.016,-0.243,0,-0.01,0.022,-0.077,-0.014,0.027,0.027,0.039,0.017,0.044,0.154,0.005,-0.038,-0.033,0.018,
CN(C)CC(=O)Nc1ccc2[nH]c(=O)c3ccccc3c2c1,-0.108,-0.134,-0.075,0.09,0.014,-0.012,-0.037,0.043,0.008,-0.033,0.16,0.009,-0.047,0.02,,0.018,-0.07,-0.039,
Cc1nc(Nc2n[nH]c3c2CN(C(=O)N[C@H](CN(C)C)c2ccccc2)C3(C)C)c2sccc2n1,0.104,0.149,-0.746 (active),0.004,0.016,-0.042,-0.075,-0.089,-0.118,-0.002,-0.033,-0.015,-0.304 (active),-0.127,,-0.093,0.043,-0.145,
O=C(CCCCCCC(=O)Nc1ccccc1)NO [vorinostat],0.044,-0.056,0.069,-0.046,0.156,-0.035,0.024,0.033,0.028,-0.02,0.39,-0.013,0.134,0.002,,0.079,-0.005,0.091,
CS(=O)(=O)N1CCN(Cc2cc3nc(-c4cccc5[nH]ncc45)nc(N4CCOCC4)c3s2)CC1 [pictilisib],0.021,0.033,0.093,0.15,0.027,0.107,0.065,-0.001,0.172,0.002,-0.142,-0.037,-0.021,0.14,,-0.035,0.027,-0.019,
CC1=C(C(=O)Nc2cc3cn[nH]c3cc2F)C(c2ccc(C(F)(F)F)cc2)CC(=O)N1 (stereo not drawn),-0.001,0.044,-0.012,-0.019,-0.007,0.055,-0.01,0.023,0.058,0.001,0.107,0.058,0.059,-0.014,,0.033,-0.04,0.022,
Cc1cn(-c2cc(NC(=O)c3ccc(C)c(Nc4nccc(-c5cccnc5)n4)c3)cc(C(F)(F)F)c2)cn1 [nilotinib],-0.023,0.033,-0.033,0.046,0.021,0.063,-0.044,-0.061,-0.237,0.039,0.018,0.04,-0.033,0.04,,0.023,-0.157,0.099,
NC(=O)Nc1cc(-c2cccc(F)c2)sc1C(=O)N[C@H]1CCCNC1,-0.023,0.025,,0.066,0.023,-0.081,-0.023,-0.079,0.114,-0.027,0.065,0.098,0.037,-0.074,-0.032,-0.083,-0.018,-0.037,
